The values below come from PubChem BioAssay AID1479146 (National Center for Advancing Translational Sciences (NCATS), 2020).

Structures are written as SMILES. Results filed as inconclusive are left out. Entries that show only a call come without a potency. The source made the active and inactive calls. Calls come from the whole dose curve.

This experiment is described as follows: Confirmatory qHTS for Huh7 cytotoxicity: counterscreen for inhibitors of MERS-S pseudo-typed particle cell entry. Particulars: viability; series mostly up to 57.1 µM. In general terms: qHTS replaces the single test concentration by a dilution series.
Take `Cc1nnc(C(=O)NC(C)(C)c2nc(C(=O)NCc3ccc(F)cc3)c(O)c(=O)n2C)o1`: the Potency result is “inactive”. For `C=CC1(C)CC(=O)C2(O)C(C)(O1)C(OC(C)=O)C(OC(=O)CCN(C)C)C1C(C)(C)CCC(O)C12C` (configuration not stated), the Potency result is “inactive”. As to `CC(C)OC(=O)OCOP(=O)(CO[C@H](C)Cn1cnc2c(N)ncnc21)OCOC(=O)OC(C)C`, the Potency entry was “inactive”. Consider `CC(=O)N1CCN(c2ccc(OC[C@H]3CO[C@](Cn4ccnc4)(c4ccc(Cl)cc4Cl)O3)cc2)CC1`, for which the Potency entry was “inactive”. For `CN1CCC(=C2c3ccccc3C=Cc3ccccc32)CC1`, the Potency result was “inactive”. Regarding `O=c1c(C2CC(c3ccc(-c4ccc(Br)cc4)cc3)Cc3ccccc32)c(O)sc2ccccc12` (configuration not stated), the Potency result is “inactive”. As for `COc1cccc2c1C(=O)c1c(O)c3c(c(O)c1C2=O)C[C@@](O)(C(=O)CO)C[C@@H]3O[C@H]1C[C@H](N)[C@@H](O)[C@H](C)O1`, the Potency was 2.15 µM (active). The value for `Cc1cc(C(C#N)c2ccc(Cl)cc2)c(Cl)cc1NC(=O)c1cc(I)cc(I)c1O` (configuration not stated) was “inactive”. As to `CCC(C)(C)C(=O)O[C@H]1C[C@@H](C)C=C2C=C[C@H](C)[C@H](CC[C@@H]3C[C@@H](O)CC(=O)O3)[C@H]21`, the Potency entry is “inactive”. The value for `CC(C)C(=O)Oc1ccc(CO)cc1[C@H](CCN(C(C)C)C(C)C)c1ccccc1` was “inactive”; that for `COc1cc2nccc(Oc3ccc(NC(=O)NC4CC4)c(Cl)c3)c2cc1C(N)=O` was “inactive”. The value for `O=C1c2c(O)ccc(O)c2C(=O)c2c(NCCNCCO)ccc(NCCNCCO)c21` was 17.1 µM (active); that for `O=c1ccc2ccccc2o1` was “inactive”; that for `CN1CCC(=C2c3ccccc3CCc3sccc32)CC1` was “inactive”.

For `CC(C)(C)NC(=O)[C@H]1CC[C@H]2[C@@H]3CC[C@H]4NC(=O)C=C[C@]4(C)[C@H]3CC[C@]12C`, the Potency entry is “inactive”. Turning to `C=C1c2c(Cl)ccc(O)c2C(O)=C2C(=O)[C@@]3(O)C(O)=C(C(N)=O)C(=O)[C@@H](N(C)C)[C@@H]3[C@@H](O)[C@H]12`, the Potency entry is “inactive”. The value for `C[n+]1c2cc(N)ccc2cc2ccc(N)cc21` (tested in a mixture with another compound) was 3.83 µM (active); that for `N/C(=N\N=C\c1ccc(Cl)cc1)N/N=C/c1ccc(Cl)cc1` was “inactive”.

For `N=C(N)c1ccc(OCCCCCOc2ccc(C(=N)N)cc2)cc1`, the Potency entry was “inactive”. Regarding `CC(CN(C)C)CN1c2ccccc2CCc2ccccc21` (configuration not stated), the Potency entry is “inactive”. Regarding `Cc1c(N)nc(C(CC(N)=O)NCC(N)C(N)=O)nc1C(=O)NC(C(=O)NC(C)C(O)C(C)C(=O)NC(C(=O)NCCc1nc(-c2nc(C(=O)NCCCN[C@@H](C)c3ccccc3)cs2)cs1)C(C)O)C(O[C@@H]1O[C@@H](CO)[C@@H](O)[C@H](O)[C@@H]1O[C@H]1O[C@H](CO)[C@@H](O)[C@H](OC(N)=O)[C@@H]1O)c1cnc[nH]1` (some centres not stated), the Potency entry is “inactive”. The value for `CC[C@H](C)C(=O)O[C@H]1C[C@@H](C)C=C2C=C[C@H](C)[C@H](CC[C@@H]3C[C@@H](O)CC(=O)O3)[C@H]21` was “inactive”; that for `CN(C)[C@@H](CCOc1cccc2ccccc12)c1ccccc1` was “inactive”; that for `COc1cccc2c1C(=O)c1c(O)c3c(c(O)c1C2=O)C[C@@](O)(C(C)=O)C[C@@H]3O[C@H]1C[C@H](N)[C@H](O)[C@H](C)O1` was 6.07 µM (active). For `CC(=O)OCC1=C(C(=O)O)N2C(=O)[C@@H](NC(=O)Cc3cccs3)[C@H]2SC1` the value was “inactive”; for `CN(C/C=C/c1ccccc1)Cc1cccc2ccccc12`, “inactive”; for `CCN1CCN(Cc2ccc(Nc3ncc(F)c(-c4cc(F)c5nc(C)n(C(C)C)c5c4)n3)nc2)CC1`, 8.57 µM (active).
